Assay results: the supplement of paper PMC10338343
± gives the standard deviation.

Each sequence was assayed on EfPiwi piRISC loaded with L1MC piRNA (26 nt) (assay: pre-steady-state target cleavage rate (min^-1); auxiliary factor: 500 nM Ephydatia muelleri Gtsf1; guide: L1MC piRNA 5'p-UAACUAAAUACUAUGCAAGCUGUAGG; MIWI and MILI are mouse PIWI proteins and EfPiwi is from a freshwater sponge; tags in brackets are library labels; higher = faster piRNA-guided slicing of the target).
In short: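 A transcribed, DNA-blocked target RNA library […] was incubated at 33 °C for 0–8 or 0–960 min with 1 nM active affinity-purified piRISC carrying one synthetic guide, in HEPES–potassium acetate buffer with or without 500 nM GTSF1 partner protein. Uncleaved targets were then sequenced and normalised to depth and to weakly complementary targets. Data from three trials were pooled, with k3 capped at 0.0001 min^-1, and a burst-and-steady-state fit yielded the pre-steady-state cleavage rate.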

| Sequence | pre-steady-state target cleavage rate |
| --- | --- |
| UCCUGCUACAGCUUGCAUAGUAUUAGUUA | 0.00404 ± 0.0022 |
| UCCUGGAUCAGCUAGGAUAGUAUUUAGUUA | 0.00257 ± 0.002 |
| UCCUGGUACAGCUUGCAUAGUACUUAGUUA | 0.00275 ± 0.0022 |
| UCCUGGAUGUGCUUGCAUAGUAUAUUAGUUA | 0.0043 ± 0.0034 |
| UCCUGCUACAGCAUGGAUAGUAUUUAGUUA | 0.00804 ± 0.0023 |
| UCCUGGAACAGCUUGCAUAGUAUUAUAGUUA | 0.0399 ± 0.015 |
| UCCUGGAUCACCUUGCAUAGUAUUUAGUUA | 0.018 ± 0.0063 |
| UCCUGCUACAGCAUGCAUAGUAUUUAGUUA | 0.0124 ± 0.0037 |
| UCCUGCUUCAGCUUGCAUAGUAUAUAGUUA | 0.00887 ± 0.0035 |
| UCCUGGAUGUCGUUUGCAUAGUAUUUAGUUA | 0.0445 ± 0.013 |
| UCCUGCUACAGCUUCCUUAGUAUUUAGUUA | 0.00425 ± 0.0019 |
| UCCUGCUACAGCUAGCAAAGUAUUUAGUUA | 0.0328 ± 0.0098 |
| UCCUCCUACAGCUUGCAUAGUAUUUAGUUA [g2:g26:cont:t1A] | 0.121 ± 0.034 |
| UCCUGCUACAGCUUGCAUAGUAUUUAGUUC [g2:g25:cont:t1C] | 0.0645 ± 0.016 |
| UCCUGGAUCAGCUUGCUUAGUAAUUAGUUA | 0.0988 ± 0.033 |
| UCCUGGAUGAGCUUGCAUCGUAUUUAGUUA | 0.00975 ± 0.0029 |
| UCCUGGUACAGCUUGCAUAGUAUGUUAGUUA | 0.00488 ± 0.0028 |
| UCCUGGAUCGCUUGCAUAGUAUUUAGUUA | 0.065 ± 0.011 |
| UCCUGGAUCAGCUUGCAUAGUAUUUAUGUUA | 0.0559 ± 0.02 |
| UCCUGCUACGCUUGCAUAGUAUUUAGUUA | 0.0122 ± 0.0033 |

| Sequence | pre-steady-state target cleavage rate |
| --- | --- |
| UCCUCCUACAGGUUGCAUAGUAAUUAGUUA | 0.0115 ± 0.0031 |
| UCCUGGAUGAGCUUGCUUAGUAUUUAGUUA | 0.00629 ± 0.0027 |
| UCCUGCUACAGCUUAGCAUAGUAUUUAGUUA | 0.0477 ± 0.015 |
| UCCUCCUACUGCUUGCAUAGUUUUUAGUUA | 0.0079 ± 0.0028 |
| UCCUGGAUCACCAUGCAUAGUAUUUAGUUA | 0.013 ± 0.0061 |
| UCCUGGUACAGCUUGCCAUAGUAUUUAGUUA | 0.0045 ± 0.0021 |
| UCCUGGUACAGCUUGCAUAGUAUUUAUUUA | 0.00732 ± 0.0063 |
| UCCUCCUACAGGUUGCAAAGUAUUUAGUUA | 0.0547 ± 0.011 |
| UCCUGGAUGUGCUUGCAUAGUAUUUGGUUA | 0.00579 ± 0.003 |
| UCCUGGAUCAGCUUGCAUAGUCUUUAGUUA | 0.0204 ± 0.0053 |
| UCCUGCUACAGCUUGCAAGUAUUUAGUUA | 0.00614 ± 0.0027 |
| UCCUGCUACAGCUUGCAUAGUAGUUUAGUUA | 0.00695 ± 0.0028 |
| UCCUCCUACAGCUUGCAUAGUAUUUAGUUU [g2:g26:cont:t1U] | 0.265 ± 0.062 |
| UCCUCCUAGAGCAUGCAUAGUAUUUAGUUA | 0.0163 ± 0.0058 |
| UCCUGGAACAGCUUGCAUAGUAUAUAGUUA | 0.00501 ± 0.0025 |
| UCCUGGAUGAGCUUGUAUAGUAUUUAGUUA | 0.0538 ± 0.014 |
| UCCUCCUACAGCCUGCAUAGUAUUUAGUUA | 0.0698 ± 0.018 |
| UCCUGCUACAGCUUGCAUAGUAUUAUAGUUA | 0.0103 ± 0.0037 |
| UCCUGCUACAGCUUGCUUAGUAUUUAGUUA | 0.0201 ± 0.0068 |
| UCCUGGAUCAGCUUGCAAAGUAUUUAGUAA | 0.00607 ± 0.0027 |
